# Screening data from PubChem.
# Many of the other results were omitted from the sample, so hits are more common in it than they were.
# LmPK inh = LmPK (Leishmania mexicana) enzyme inhibition; purified LmPK, Kinase-Glo ATP luminescence, 1 h; Potency, µM (top dose mostly 57.5 µM), without a hit: at the top dose activity change, negative = inhibition, most hits filed as inhibitors; hit rate 0.37% among 290,000; AID 1721; note: potency is the fitted concentration of half-maximal effect; % is set by controls: 0 for no effect and ±100 for the full control effect
#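 Kinase-Glo luminescence read after 1 h RT reaction of 0.1 nM LmPK with 0.5 mM PEP and 0.1 mM ADP. Activity scaled between uninhibited and enzyme-free controls.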
# Shiga inhibitor = blocks Shiga toxin action in Vero cells; Vero cells, Shiga toxin protein synthesis inhibition reporter; inhibition, % at 38.7 µM; hit rate 9.2% among 290,000; AID 2315; in the data active = inhibition mostly above about 28%, no sharp cut-off; inactive = mostly below about 43%; note: 0% is about no effect
# TbPYK inhibitor = T. brucei pyruvate kinase inhibition; TbPYK enzyme, Kinase-Glo Plus ATP luminescence, 45 min; AID 624173; Potency, µM (top dose mostly 76.8 µM), for the others: at the highest dose activity, negative = inhibition, actives largely listed as inhibitors; hit rate 0.12% among 410,000; Q57TT1; note: potency is the fitted concentration of half-maximal effect; % is set by controls: 0 for no effect and ±100 for the full control effect; nearly all actives have a fitted effect of over 50% in size
#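 Screened from lowest to highest concentration, compounds were pinned into TbPYK/substrate mixtures, and ADP (130 uM final) was added. Plates sat at room temperature for 45 min prior to Kinase-Glo Plus detection by luminescence.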
# FBPA Giardia inh = inhibitors of Giardia lamblia fructose-1,6-bisphosphate aldolase. A8B2U2. purified Giardia FBPA. AID 2451. Potency, µM (doses to about 59.6 µM), inactives show at the highest dose activity, negative = inhibition, actives largely listed as inhibitors. hit rate 0.71% among 290,000; note: potency is the fitted concentration of half-maximal effect; % is set by controls: 0 for no effect and ±100 for the full control effect; nearly all actives have a fitted effect of over 55% in size
# Target sequence (A8B2U2 whole entry, looked up): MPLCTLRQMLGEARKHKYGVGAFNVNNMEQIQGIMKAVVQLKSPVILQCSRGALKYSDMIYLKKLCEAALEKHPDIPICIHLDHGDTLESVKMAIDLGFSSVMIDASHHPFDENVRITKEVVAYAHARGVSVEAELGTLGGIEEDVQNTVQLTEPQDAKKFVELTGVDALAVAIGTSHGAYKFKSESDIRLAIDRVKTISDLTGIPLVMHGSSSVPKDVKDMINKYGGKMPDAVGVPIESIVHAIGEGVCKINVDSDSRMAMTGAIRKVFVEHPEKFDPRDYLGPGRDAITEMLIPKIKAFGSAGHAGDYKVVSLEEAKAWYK
#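 Giardia FBPA (40 nM reagent) was preincubated 10 min at RT with compound (up to 57.5 uM final), then substrate plus GAPDH/TPI/NAD/arsenate coupling system with diaphorase/resazurin was added; resorufin fluorescence (525/598 nm) was read after 20 min.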
# CHX counter = affects cycloheximide protein synthesis inhibition readout, counter-screen. cell reporter, cycloheximide protein synthesis inhibition counterscreen. max response, %. hit rate 12% among 300,000; in the data active = max response mostly above about 13%, no sharp cut-off; inactive = mostly below about 14%; note: read at 38.3 µM for the half of the compounds with a filed dose; 0% is about no effect
# Sm TGR block = inhibitors of Schistosoma mansoni thioredoxin glutathione reductase. Potency, µM (highest dose often 114 µM), inactives show at the top dose activity change, negative = inhibition, actives largely listed as inhibitors. hit rate 3% among 360,000. purified TGR, DTNB reduction, TNB absorbance 405 nm. Q962Y6; note: potency is the fitted concentration of half-maximal effect; % is set by controls: 0 for no effect and ±100 for the full control effect; nearly all actives have a fitted effect of over 60% in size
#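 TGR 20 nM + NADPH 100 uM (dispensed conc.), cpd preinc 15 min RT; start with NADPH (500 uM addition) then DTNB (15 mM addition). Kinetic TNB absorbance, 405 nm filter. Four-parameter Hill fit across titration.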
# * hit, by the source's call; ? = inconclusive; / = not tested or not shown; [ ] = dose if it differs, or a comment. Unless noted, calls come from the whole dose curve; as a rule, active = well fitted curve in the direction sought with a large enough effect; inconclusive = small, poorly fitted or top-dose-only effect, or another doubt; inactive = no such curve, though single readings can be large; an effect the other way counts as inactive or inconclusive.
SMILES,LmPK inh,Shiga inhibitor,TbPYK inhibitor,FBPA Giardia inh,CHX counter,Sm TGR block
OC(CCc1cccc(Cl)c1)c1cccs1 (configuration not stated),-8%,44*,4%,6%,35*,-16%
Cc1cc(N/C(=N/S(=O)(=O)c2cc(F)ccc2F)c2ccccc2)n(-c2ccccc2)n1,-4%,16,-3%,-4%,15*,24%
Cc1ccc(-c2nc(C=Nc3cccc(C)c3)c(O)o2)cc1,3%,67,-5%,-1%,14,5%
CCCCCCC(=O)Nc1ccc(Br)cn1,1%,50*,0%,4%,30*,28%
COc1ccc(S(=O)(=O)N2CCN(C3CCN(Cc4ccccc4)CC3)CC2)cc1,0%,-10,0%,5%,-2,50µM*
O=C(CSc1ccccn1)N1CCc2ccccc21,?,116*,-6%,-7%,40*,5%
NCCC[C@H](N)CC(=O)N[C@H]1CNC(=O)[C@@H]([C@@H]2C[C@H](O)N=C(N)N2)NC(=O)/C(=C/NC(N)=O)NC(=O)[C@@H](CO)NC(=O)[C@@H](CO)NC1=O,/,/,/,-1%[21.7 µM],/,/
O=c1c(O)c(-c2ccc(O)c(O)c2)oc2cc(O)cc(O)c12,2%,25,20%,?,30*,-24%
COc1cccc(/C=N/NC(=O)CSc2ccccc2C)c1O,1%,37*,-3%,-12%,17,1%
c1ccc(-[n+]2nc(Nc3cccc4ccccc34)sc2-c2c3ccccc3cc3ccccc23)cc1,/,/,-4%,/,/,-17%
COCC(C)n1c(C)cc(C(=O)CSc2nnc(-c3ccco3)o2)c1C (configuration not stated),/,/,-3%,/,/,/
Cc1ccc(C(=O)NC(=S)N2CCN(c3cc(C)ccc3C)CC2)cc1,-3%,49*,1%,/,38*,1%
COc1ccc(CCNC(=O)c2[nH]c(C)c(C(C)=O)c2C)cc1,2%,-19,1%,6%,-4,0%
NCCNC(=O)c1c(NC(=O)c2ccccc2)sc2c1CCCC2,-2%,46,-10%,-9%,24*,1%
O=C(COc1ccc([N+](=O)[O-])cc1)NNC(=O)Nc1ccccc1F,-1%,9,3%,-6%,3,5%
Cc1nc2cc(NC(=O)c3ccc(Cl)cc3)ccc2n1C,1%,/,-4%,-3%,26*,8%
CCOC(=O)C1CCN(C2CC(=O)N(c3ccc(OCC)cc3)C2=O)CC1 (configuration not stated),1%,-6,4%,6%,-4,50µM*
CCCc1nnn(S(=O)(=O)c2ccc([N+](=O)[O-])cc2)c1CCC,/,/,0%,/,/,/
O=C(CSCc1cccc(Cl)c1)N/N=C/c1ccc(OCC(=O)N2CCCCC2)cc1,1%,-3,-20%,5%,13*,14%
Cc1ccc(C(=O)/C=C/NCc2ccc(F)cc2)cc1,-5%,93*,-14%,-1%,48*,3%
Cc1ccccc1OCCCCn1cnc2ccccc21,1%,23,-3%,5%,16*,-4%
COc1cc(C(=O)/C=C/c2cccnc2)ccc1O,-7%,27,-7%,/,16*,?
CN(C(=O)c1ccoc1)c1ccc2ccccc2c1,-9%,-10,-9%,/,-3,-10%
COc1ccccc1/C=C1\CCC(C2CCCC2)C1=O (configuration not stated),-6%,43*,-1%,1%,34*,-17%
Cc1ccc(-c2nc3c4ccccc4ccn3c2Cc2ccsc2)cc1,/,/,2%,/,/,/
SMILES,LmPK inh,Shiga inhibitor,TbPYK inhibitor,FBPA Giardia inh,CHX counter,Sm TGR block
COc1ccc(CNc2nc(-c3ccco3)nn2S(=O)(=O)c2ccc3ccccc3c2)cc1OC,/,/,-1%,/,/,-27%
Cc1ccc(-n2c(SCC(=O)N3CCOCC3)nnc2-c2cccnc2)cc1,-9%,56*,-2%,0%,24*,4%
COc1cccc(C(=O)Nc2nnc(C3CCCO3)s2)c1 (configuration not stated),1%,59*,-11%,-11%,25*,-6%
COC(=O)c1ccc(NC(=O)CC2C(=O)N(c3cccc(OC)c3)C(=O)N2C(C)C)cc1 (configuration not stated),/,/,-8%,/,/,-6%
CCOc1ccc(C2C(C(=O)Nc3ccccc3)=C(C)Nc3nc(-c4ccccc4Cl)nn32)cc1OC (configuration not stated),/,/,1%,/,/,8%
CCCC(=O)Nc1ccc(-c2csc(NNC(C)=O)n2)cc1,1%,38,-7%,-25%,7,25µM*
Cc1cc2c(nc1C)CCCN2CC(O)CN1CCCc2nc(C)c(C)cc21,/,/,/,-5%[12.9 µM],/,/
CCOc1cccc(/C=C/c2ccc3cccc(O)c3n2)c1O,1%,139*,-2%,-11%,27*,4%
O=C(O)CCc1ccc(-c2ccccc2)n1-c1ccc(C(=O)O)cc1,6%,39,-9%,-2%,0,18µM*
COc1ccc(OC)c(S(=O)(=O)NCCc2sc(C)nc2C)c1,/,/,-7%,/,/,-1%
CCc1c(C(=O)Nc2ccc(C)c(C)c2)[nH]c(C)c1C(C)=O,-2%,84*,-7%,4%,40*,6%
Cc1cc(C)cc(Oc2c(C(F)(F)F)oc3c(CN4CCCC(C)C4)c(O)ccc3c2=O)c1 (configuration not stated),/,/,4%,/,/,2%
COc1cc(C2C3=C(CC(C)(C)CC3=O)Nc3c2c(=O)[nH]c(=O)n3Cc2ccccc2)ccc1O (configuration not stated),2%,-6,1%,-20%,-4,50µM*
Cc1ccc(CN=c2c([N+](=O)[O-])nn(-c3cccc(Cl)c3)n2O)cc1,4%,7,-5%,-14%,8,6%
Cc1ccc(-n2ncc(C(=O)NCc3ccccc3C)c2-n2cccc2)cc1,/,/,-2%,/,/,0%
O=C(CS(=O)(=O)c1cccc2nsnc12)Nc1ccc(F)cc1,/,/,-4%,/,/,0%
CCOC(=O)c1cccc(NC(=O)/C=C/c2ccc3c(c2)OCO3)c1,-4%,45*,-3%,-5%,31*,-23%
O=C(c1csnn1)N1CCC2(CC1)CCN(c1ccccc1)CC2,/,/,1%,0%,/,/
C=CS(=O)(=O)N(Cc1ccccc1Br)[C@H](CO)CC(C)C,/,/,0%,/,/,/
O=C(OCc1cc(=O)n2nc(C3CC3)sc2n1)c1ccc(NC(=O)c2ccccc2F)cc1,/,/,-2%,/,/,3%
Cn1cccc1-c1cc(C(=O)N/N=C/c2ccccc2Cl)[nH]n1,8%,80*,3%,-4%,20*,-35%
CC(=O)Nc1ccc(SCC(=O)c2cc(C)n(Cc3cccs3)c2C)cc1,13%,101*,6%,1%,77*,9%
NC(=O)C(=O)N/N=C1\CCc2ccccc21,1%,62*,-6%,1%,37*,-1%
